Results taken from PubChem BioAssay AID1159580 (chemical genetic matrix, 2015).
In all, about 5,500 compounds went through this assay and about 2,000 (36%) were called active. Inconclusive results (about 18%) are left out. Rule as the data show it: active = normalized growth mostly below about 0.91 (no sharp cut-off); inconclusive = no clear call, values can overlap the other calls; inactive = mostly above about 0.92. Some of the results follow.

Assay: chemical genetic growth profiling, strain panel (AID 1159580);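 also: tested at 20 µM; growth read once vehicle control cultures reached saturation at 30 °C; 1 = growth at the plate median or of vehicle wells; lower values mean less growth of the strain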
Conditions: S. cerevisiae deletion strains, growth OD

Measured: normalized growth

O=C(O)CF
inactive: locus YAL013W, strain DEP1, hits give low values 0.998 | locus YAL021C, strain ccr4, hits give low values 1.01 | locus YAL026C, strain drs2, hits give low values 1.02 | locus YAL030W, strain snc1, hits give low values 1.02 | locus YBL061C, strain skt5, hits give low values 1.02 | locus YBR009C, strain hhf1, hits give low values 1.06 | locus YBR021W, strain FUR4, hits give low values 0.97 | locus YBR023C, strain chs3, hits give low values 1.03 | locus YBR171W, strain sec66, hits give low values 1.03 | locus YBR229C, strain ROT2, hits give low values 0.987 | locus YBR231C, strain swc5, hits give low values 1.01 | locus YBR279W, strain paf1, hits give low values 1.03 | locus YCL011C, strain gbp2, hits give low values 1.03 | locus YCL016C, strain dcc1, hits give low values 1.04 | locus YCL029C, strain bik1, hits give low values 0.975 | locus YCL061C, strain MRC1, hits give low values 1.02 | locus YCL069W, strain vba3, hits give low values 1.02 | locus YCR088W, strain abp1, hits give low values 1.02 | locus YDL005C, strain med2, hits give low values 1.02 | locus YDL035C, strain GPR1, hits give low values 1 | locus YDL040C, strain nat1, hits give low values 1.02 | locus YDL074C, strain BRE1, hits give low values 1.03 | locus YDL101C, strain DUN1, hits give low values 0.995 | locus YDL134C, strain PPH21, hits give low values 0.994 | locus YDL185W, strain tfp1, hits give low values 0.967 | locus YDL192W, strain arf1, hits give low values 0.98 | locus YDR001C, strain nth1, hits give low values 1.02 | locus YDR069C, strain doa4, hits give low values 1 | locus YDR101C, strain arx1, hits give low values 0.969 | locus YDR137W, strain rgp1, hits give low values 1.03 | locus YDR150W, strain NUM1, hits give low values 0.995 | locus YDR159W, strain sac3, hits give low values 0.997 | locus YDR162C, strain NBP2, hits give low values 1.03 | locus YDR195W, strain ref2 1 | locus YDR297W, strain sur2, hits give low values 1.03 | locus YDR318W, strain mcm21, hits give low values 0.965 | locus YDR334W, strain swr1, hits give low values 1.03 | locus YDR335W, strain msn5, hits give low values 1.03 | locus YDR388W, hits give low values 0.989 | locus YDR392W, strain spt3, hits give low values 0.981 | locus YDR502C, strain sam2, hits give low values 0.994 | locus YEL003W, strain gim4, hits give low values 1.03 | locus YEL037C, strain rad23, hits give low values 1.03 | locus YEL061C, strain CIN8 (second series), hits give low values 1.03 | locus YEL061C, strain CIN8, hits give low values 0.998 | locus YER015W, strain faa2, hits give low values 1.02 | locus YER016W, strain bim1, hits give low values 1.01 | locus YER110C, hits give low values 0.974 | locus YER111C, strain swi4, hits give low values 1.03 | locus YER155C, strain BEM2 (second series), hits give low values 1.01 | locus YER155C, strain BEM2, hits give low values 0.999 | locus YER167W, strain BCK2, hits give low values 0.985 | locus YFR010W, strain ubp6, hits give low values 1.03 | locus YGL078C, strain dbp3, hits give low values 0.99 | locus YGL086W, strain mad1, hits give low values 0.973 | locus YGL167C, strain pmr1, hits give low values 1.03 | locus YGL173C, strain kem1, hits give low values 1.03 | locus YGL227W, strain vid30, hits give low values 1.02 | locus YGL240W, strain doc1, hits give low values 1 | locus YGL248W, strain PDE1, hits give low values 0.992 | locus YGL253W, strain hxk2, hits give low values 1.01 | locus YGR078C, strain PAC10, hits give low values 1.03 | locus YGR135W, strain pre9, hits give low values 1.01 | locus YGR229C, strain SMI1, hits give low values 1.02 | locus YGR252W, strain gcn5, hits give low values 0.811 | locus YHR013C, strain ard1, hits give low values 1.07 | locus YHR027C, strain rpn1, hits give low values 1.02 | locus YHR030C, strain SLT2, hits give low values 0.988 | locus YHR079C, strain IRE1 (second series), hits give low values 0.979 | locus YHR094C, strain hxt1, hits give low values 0.995 | locus YHR129C, strain ARP1, hits give low values 0.998 | locus YHR142W, strain chs7, hits give low values 1.03 | locus YHR200W, strain rpn10, hits give low values 0.966 | locus YIL066C, strain RNR3, hits give low values 0.988 | locus YIL073C, strain SPO22, hits give low values 0.916 | locus YIL125W, strain kgd1, hits give low values 0.986 | locus YIR030C, strain dcg1, hits give low values 0.991 | locus YJL092W, strain hpr5, hits give low values 1.02 | locus YJL095W, strain BCK1 (second series), hits give low values 1.04 | locus YJL095W, strain BCK1, hits give low values 1.03 | locus YJL115W, strain asf1, hits give low values 1.02 | locus YJL129C, strain trk1, hits give low values 1.05 | locus YJL134W, strain LCB3, hits give low values 0.986 | locus YJL154C, strain vps35, hits give low values 1.02 | locus YJL164C, strain tpk1, hits give low values 1.04 | locus YJL166W, strain qcr8, hits give low values 1 | locus YJL168C, strain set2, hits give low values 0.986 | locus YJL187C, strain SWE1 (second series), hits give low values 1.01 | locus YJL187C, strain SWE1, hits give low values 1.02
